In PubChem BioAssay:
Records with an inconclusive call do not appear. Activity calls are given as the source filed them.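 Rule for the calls, unless noted: active = compounds killing one labelled cell type while sparing the other, by normalised counts and ratio limits, not self-fluorescent; inactive = the rest.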

Experiments:
[1] = EMT-state selective cytotoxicity in co-culture – imaging, PC-3E GFP, TEM4-18 mCherry, primary screen (AID 1345086); conditions: PC-3E GFP / TEM4-18 mCherry co-culture, imaging cell counts, at 1 µM; for red/green cell ratio (normalised): actives lie on both sides, counts scaled to control wells, 1 = unselective;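 for all read-outs here: cells exposed to compound for 72 h before imaging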;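 for red/green cell ratio (normalised): normalised mesenchymal count divided by normalised epithelial count so high means epithelial killing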
[2] = viability loss in pontine glioma line – cell-based, SU-DIPG-XIII, MIPE4.0, CellTiter-Glo, qHTS, dose response (AID 1347061; cut-off not given, nearly all actives have AC50 up to about 37 µM;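 note: cells exposed to compound for 48 hours before readout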); conditions: CellTiter-Glo ATP luminescence
[3] = viability loss in pontine glioma line – cell-based, SU-DIPG-IV, MIPE4.0, CellTiter-Glo, qHTS, dose response (AID 1347063; cut-off not given, nearly all actives have AC50 up to about 30 µM;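 note: compound exposure lasted 48 hours before the viability readout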); conditions: CellTiter-Glo ATP luminescence
[4] = growth inhibition of DIPG cells – cell-based, MIPE4.0 library, CellTiter-Glo luminescence, qHTS (AID 1347066; cut-off not given, nearly all actives have AC50 up to about 30 µM;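 note: cells exposed to compound for 48 hours before readout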); conditions: SU-DIPG-VI viability, CellTiter-Glo ATP luminescence
[5] = growth inhibition of DIPG cells – cell-based, MIPE5.0 library, qHTS (AID 1347068; cut-off not given, nearly all actives have IC50 up to about 30 µM); conditions: SU-DIPG-XXV viability
[6] = P. berghei load reduction in hepatocytes – cell-based, HepG2, luciferase luminescence, HepG2 viability, primary screen (AID 624349; in the data active = parasite load remaining mostly below about 12%, no sharp cut-off; inactive = mostly above about 10%;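 note: 100% = mean of DMSO negative control wells on the same plate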); conditions: P. berghei liver stage in HepG2, luciferase luminescence, concentration not given here; parasite load remaining: stronger effect = lower value; viability: measured here: HepG2 viability without parasites
[7] = viability loss in pontine glioma line – cell-based, JHH-DIPG-1, MIPE4.0, CellTiter-Glo, qHTS, dose response (AID 1347062; cut-off not given, nearly all actives have AC50 up to about 27 µM); conditions: JHH-DIPG-1 viability, CellTiter-Glo ATP luminescence
[8] = viability loss in pontine glioma line – cell-based, SU-DIPG-XIII, MIPE5.0, CellTiter-Glo, qHTS, dose response (AID 1347064; cut-off not given, nearly all actives have AC50 up to about 23 µM); conditions: CellTiter-Glo ATP luminescence
[9] = viability loss in pontine glioma line – cell-based, SU-DIPG-XXV, MIPE5.0, CellTiter-Glo, qHTS, dose response (AID 1347065; cut-off not given, nearly all actives have AC50 up to about 26 µM;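 note: cells exposed to compound for 48 hours before ATP readout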); conditions: CellTiter-Glo ATP luminescence
[10] = JHH-DIPG-1 glioma cell viability, MIPE5.0 library, CellTiter-Glo luminescence, qHTS (AID 1347067; cut-off not given, nearly all actives have AC50 up to about 26 µM;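 note: cells exposed to compound for 48 hours before readout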); conditions: JHH-DIPG-1 glioma viability, CellTiter-Glo ATP luminescence
[11] = biological target: NAD(+) hydrolase SARM1 (Homo sapiens) (UniProt Q6SZW1); assay: blocking NAD cleavage by SARM1 SAM-TIR – cell lysate, NAD-Glo luminescence (AID 1508614;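 active = compound whose remaining NAD level is above about 45 nM, limit read from the data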;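 note: higher remaining NAD means stronger inhibition of SARM1 NADase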); conditions: SAM-TIR HEK293T lysate NADase, at 1 µM, stronger effect = higher value
Sequence of NAD(+) hydrolase SARM1 (Homo sapiens) (Q6SZW1 whole entry, looked up, the tested form may be a part): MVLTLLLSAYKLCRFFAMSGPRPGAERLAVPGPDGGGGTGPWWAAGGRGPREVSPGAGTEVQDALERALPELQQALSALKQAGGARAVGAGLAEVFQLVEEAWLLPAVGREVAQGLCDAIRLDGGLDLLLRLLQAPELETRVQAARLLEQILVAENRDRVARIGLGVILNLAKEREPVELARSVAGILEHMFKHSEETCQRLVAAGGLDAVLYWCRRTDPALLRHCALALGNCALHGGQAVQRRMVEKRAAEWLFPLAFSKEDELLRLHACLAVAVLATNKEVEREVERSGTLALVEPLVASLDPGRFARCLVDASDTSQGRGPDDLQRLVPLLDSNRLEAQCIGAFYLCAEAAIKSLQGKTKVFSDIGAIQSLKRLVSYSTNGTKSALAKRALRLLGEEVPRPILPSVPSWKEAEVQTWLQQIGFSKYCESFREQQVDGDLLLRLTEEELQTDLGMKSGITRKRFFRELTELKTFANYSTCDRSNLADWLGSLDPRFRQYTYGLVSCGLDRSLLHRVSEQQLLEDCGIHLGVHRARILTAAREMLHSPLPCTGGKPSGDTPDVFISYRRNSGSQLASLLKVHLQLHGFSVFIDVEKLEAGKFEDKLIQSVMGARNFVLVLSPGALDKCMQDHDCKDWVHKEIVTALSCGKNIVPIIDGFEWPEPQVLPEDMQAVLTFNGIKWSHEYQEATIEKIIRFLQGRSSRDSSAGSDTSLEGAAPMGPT

[12] = biological target: Mitogen-activated protein kinase 7 (Homo sapiens) (UniProt Q13164); assay: Gal4-ERK5 driven luciferase induction – cell-based, HTS, primary screen (AID 1508626;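 active = luciferase signal above three times the same-plate solvent-only control wells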;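 note: luciferase driven by Gal4-ERK5 fusion binding five Gal4 sites before minimal TATA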); conditions: HeLa Gal4-ERK5 transactivation, 18 h, at 5 µM, stronger effect = higher value
Sequence of Mitogen-activated protein kinase 7 (Homo sapiens) (Q13164 whole entry, looked up, the tested form may be a part): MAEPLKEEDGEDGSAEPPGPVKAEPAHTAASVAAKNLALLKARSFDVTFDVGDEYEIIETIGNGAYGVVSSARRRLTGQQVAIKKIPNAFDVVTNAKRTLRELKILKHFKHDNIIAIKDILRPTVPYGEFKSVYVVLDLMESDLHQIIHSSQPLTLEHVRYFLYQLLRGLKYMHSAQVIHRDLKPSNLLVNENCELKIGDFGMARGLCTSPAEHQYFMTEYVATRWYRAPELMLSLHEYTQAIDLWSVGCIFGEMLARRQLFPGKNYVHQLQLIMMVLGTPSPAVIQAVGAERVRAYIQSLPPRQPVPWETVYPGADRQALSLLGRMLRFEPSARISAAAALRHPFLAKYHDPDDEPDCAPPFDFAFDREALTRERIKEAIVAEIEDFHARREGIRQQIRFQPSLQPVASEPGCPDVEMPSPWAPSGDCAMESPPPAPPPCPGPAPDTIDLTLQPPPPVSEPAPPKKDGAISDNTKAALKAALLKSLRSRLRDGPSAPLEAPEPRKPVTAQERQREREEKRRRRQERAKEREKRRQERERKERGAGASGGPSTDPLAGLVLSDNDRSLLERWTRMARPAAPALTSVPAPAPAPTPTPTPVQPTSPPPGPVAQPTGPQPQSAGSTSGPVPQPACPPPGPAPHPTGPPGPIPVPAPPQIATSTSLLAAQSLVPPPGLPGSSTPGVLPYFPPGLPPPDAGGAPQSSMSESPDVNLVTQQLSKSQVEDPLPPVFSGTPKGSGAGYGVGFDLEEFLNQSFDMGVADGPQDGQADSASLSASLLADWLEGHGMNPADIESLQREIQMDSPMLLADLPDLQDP

[13] = measured here: epithelial PC-3E GFP cell survival
[14] = measured here: mesenchymal TEM4-18 mCherry cell survival

For CC(C)CCCC(C)C1CCC2C3=CC[C@H]4C[C@@H](O)CC[C@]4(C)C3CC[C@@]21C (some centres undefined), which red/green cell ratio (normalised) [1] is on record?
The red/green cell ratio (normalised) was 0.98 (inactive).

And the normalised cell number [1, 13]?
Its normalised cell number is 1.1.

What about the normalised cell number [1, 14] of the same compound?
The normalised cell number was 1.08.

Which results are given for Oc1cc2c(cc1O)C1c3ccc(O)c(O)c3OCC1(O)C2 (centres undefined)?
red/green cell ratio (normalised) [1]: 1.05 (inactive); normalised cell number [1, 13]: 1.12; normalised cell number [1, 14]: 1.18; outcome [2]: inactive; outcome [3]: inactive; outcome [4]: inactive; outcome [5]: inactive

With N[C@@H](CC(=O)N1CCn2c(nnc2C(F)(F)F)C1)Cc1cc(F)c(F)cc1F as the compound, how does the parasite load remaining [6] read?
Its parasite load remaining is 48.9% (inactive).

And the viability [6]?
Its viability is 95.5%.

What about the red/green cell ratio (normalised) [1] of the same compound?
The red/green cell ratio (normalised) was 1.25 (inactive).

And the normalised cell number [1, 13]?
The normalised cell number was 0.94.

And the normalised cell number [1, 14]?
The normalised cell number was 1.18.

And the outcome [2]?
The outcome was “inactive”.

And the outcome [7]?
Its outcome is “inactive”.

And the outcome [8]?
The outcome was “inactive”.

What about the outcome [9] of the same compound?
Its outcome is “inactive”.

What about the outcome [4] of the same compound?
Its outcome is “inactive”.

And the outcome [10]?
The outcome was “inactive”.

What about the outcome [5] of the same compound?
The outcome was “inactive”.

What about the remaining NAD [11] of the same compound?
Its remaining NAD is 10 nM (inactive).

What about the luciferase signal [12] of the same compound?
The luciferase signal was 92 AU (inactive).
